# Data published in PubChem BioAssay (EPA / NIEHS).
# Activity calls are given as the source filed them. How the source made its calls: active means hit-call score of the fitted dose curve at least 0.9, where 1 is the maximum; inactive means score below 0.9.
# Key:
# [1] = BSK_3C_SRB: Viability Assessment in the BioMAP Diversity Plus: 3C Assay (AID 2283023); details: primary human endothelial cells (HUVEC);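 further: cells read 24 h after compound dosing; fitted both ways against DMSO so a hit may be signal rise or drop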
# Method in brief: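 Absorbance at 560 nm of sulforhodamine B-stained (0.1%) total protein served as a cytotoxicity readout in human umbilical vein endothelial cells, 24 h after chemical treatment. Signal was fitted bidirectionally relative to DMSO.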
# [2] = BSK_3C_Vis: BioMAP Diversity Plus: 3C Assay for Morphology Visualization (AID 2283025); details: primary human endothelial cells (HUVEC);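 further: fitted both ways so gain or loss versus DMSO counts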
# Method in brief: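 Human umbilical vein endothelial cells in the 3C system were imaged by light microscopy 24 h after chemical dosing to record cell morphology. Activity was fitted bidirectionally against DMSO as negative control and baseline; the endpoint serves as a background control.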
# [3] = read-out: Pselectin, SELP (gene 6403); assay: BSK_4H_Pselectin: BioMAP Diversity Plus: 4H Assay for Pselectin Biomarker Activity (AID 2283026); details: primary human endothelial cells (HUVEC); actives raise or lower the signal
# Method in brief: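 Primary human umbilical vein endothelial cells were exposed to test chemical for 24 h, then cell-surface P-selectin was quantified by ELISA. Activity was fitted bidirectionally against DMSO as negative control and baseline.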
# [4] = BSK_4H_SRB: Viability Assessment in the BioMAP Diversity Plus: 4H Assay (AID 2283027); details: primary human endothelial cells (HUVEC);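 further: cells exposed to compound for 24 h before staining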;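 on AC50: curves fitted both ways versus DMSO so AC50 may be loss or gain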
# Method in brief: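 Human umbilical vein endothelial cells were dosed with chemical and, after 24 h, fixed with 10% TCA, stained with 0.1% sulforhodamine B, and read at 560 nm to give total protein as a cytotoxicity measure. Bidirectional fitting relative to DMSO control.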
# [5] = BSK_BE3C_SRB: Viability Assessment in the BioMAP Diversity Plus: BE3C Assay (AID 2283028); details: primary human bronchial epithelial cells;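 on AC50: fitted both ways so AC50 may mark signal gain or loss versus DMSO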
# Method in brief: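 Cells (human bronchial epithelial, primary) are treated with chemicals, and after 24 h the parallel cultures are fixed in 10% TCA. These are then stained with 0.1% SRB and read at 560 nm. Gain or loss of signal is fitted relative to DMSO.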
# [6] = read-out: Thrombomodulin, THBD (gene 7056); assay: BSK_3C_Thrombomodulin: BioMAP Diversity Plus: 3C Assay for Thrombomodulin Biomarker Activity (AID 2283029); details: primary human endothelial cells (HUVEC); actives raise or lower the signal
# Method in brief: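 Primary human umbilical vein endothelial cells (3C system) were exposed to chemical for 24 h, then thrombomodulin levels were measured by ELISA. Activity was fitted bidirectionally against the DMSO negative control as baseline.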
# [7] = read-out: Urokinase-type plasminogen activator receptor (uPAR), PLAUR (gene 5329); assay: BSK_4H_uPAR: BioMAP Diversity Plus: 4H Assay for Urokinase-type plasminogen activator receptor (uPAR) Biomarker Activity (AID 2283030); details: primary human endothelial cells (HUVEC); actives raise or lower the signal
# Method in brief: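 Cell-surface uPAR ELISA signal, measured 24 h after dosing human umbilical vein endothelial cells, was analyzed with bidirectional fitting relative to DMSO. Parallel SRB staining of total protein tracked overt cytotoxicity.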
# [8] = read-out: Human Leukocyte Antigen - DR isotype (HLADR), HLA-DRA (gene 3122); assay: BSK_BE3C_HLADR: BioMAP Diversity Plus: BE3C Assay for Human Leukocyte Antigen - DR isotype (HLADR) Biomarker Activity (AID 2283032); details: primary human bronchial epithelial cells; actives raise or lower the signal
# Method in brief: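 Human primary bronchial epithelial cells in the BE3C system were exposed to chemicals for 24 h, after which HLA-DR levels were quantified by ELISA. Activity was fitted bidirectionally, gain or loss of signal, against DMSO as negative control and baseline.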
# [9] = read-out: Vascular cell adhesion molecule 1 (VCAM1), VCAM1 (gene 7412); assay: BSK_4H_VCAM1: BioMAP Diversity Plus: 4H Assay for Vascular cell adhesion molecule 1 (VCAM1) Biomarker Activity (AID 2283033); details: primary human endothelial cells (HUVEC); actives raise or lower the signal;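 on outcome: cell-surface VCAM-1 protein measured by ELISA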
# Method in brief: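 Primary human umbilical vein endothelial cells were exposed to chemicals for 24 h, after which VCAM-1 was quantified by ELISA. Responses were fitted bidirectionally against DMSO as negative control and activity baseline.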
# [10] = read-out: Interferon-gamma inducible Protein 10 (IP10), CXCL10 (gene 3627); assay: BSK_BE3C_IP10: BioMAP Diversity Plus: BE3C Assay for Interferon-gamma inducible Protein 10 (IP10) Biomarker Activity (AID 2283034); details: primary human bronchial epithelial cells; actives raise or lower the signal
# Method in brief: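 Human primary bronchial epithelial cells were exposed to chemicals for 24 hours, after which IP-10 levels were measured by ELISA. Data were fitted bidirectionally against DMSO, which served as the negative control and activity baseline.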
# [11] = read-out: Monokine induced gamma interferon (MIG), CXCL9 (gene 4283); assay: BSK_BE3C_MIG: BioMAP Diversity Plus: BE3C Assay for Monokine induced gamma interferon (MIG) Biomarker Activity (AID 2283035); details: primary human bronchial epithelial cells; actives raise or lower the signal;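 on outcome: MIG protein measured by ELISA in BE3C cultures after 24 h of dosing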
# Method in brief: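 ELISA read-out of MIG in human lung bronchial epithelial primary cultures, 24 h post-dosing. Bidirectional curve fit vs DMSO baseline.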
# [12] = read-out: Transforming growth factor beta 1 (TGFb1), TGFB1 (gene 7040); assay: BSK_BE3C_TGFb1: BioMAP Diversity Plus: BE3C Assay for Transforming growth factor beta 1 (TGFb1) Biomarker Activity (AID 2283036); details: primary human bronchial epithelial cells; actives raise or lower the signal
# Method in brief: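 Human primary bronchial epithelial cells (BE3C system) were dosed with chemical and TGF-b1 levels measured by ELISA at 24 h. Activity was fitted bidirectionally relative to DMSO negative control as baseline.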
# [13] = read-out: Plasminogen activator inhibitor-1 (PAI1), SERPINE1 (gene 5054); assay: BSK_BE3C_PAI1: BioMAP Diversity Plus: BE3C Assay for Plasminogen activator inhibitor-1 (PAI1) Biomarker Activity (AID 2283037); details: primary human bronchial epithelial cells; actives raise or lower the signal
# Method in brief: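 Human primary bronchial epithelial cells were exposed to chemical for 24 h, then PAI-1 was quantified by ELISA. Activity was fitted bidirectionally relative to the DMSO negative control baseline.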
# [14] = read-out: urokinase plasminogen activator (uPA), PLAU (gene 5328); assay: BSK_BE3C_uPA: BioMAP Diversity Plus: BE3C Assay for urokinase plasminogen activator (uPA) Biomarker Activity (AID 2283038); details: primary human bronchial epithelial cells; actives raise or lower the signal;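 on outcome: uPA protein level quantified by ELISA in cell cultures; uPA read one day after compound addition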
# Method in brief: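 Bronchial epithelial cells (human, primary); chemical 24 h; uPA by ELISA; bidirectional fit vs DMSO. SRB (0.1%, after 10% TCA fixation, 560 nm) in parallel cultures for cytotoxicity.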
# [15] = read-out: Urokinase-type plasminogen activator receptor (uPAR), PLAUR (gene 5329); assay: BSK_BE3C_uPAR: BioMAP Diversity Plus: BE3C Assay for Urokinase-type plasminogen activator receptor (uPAR) Biomarker Activity (AID 2283039); details: primary human bronchial epithelial cells; actives raise or lower the signal;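 on outcome: cells exposed to compound for one day before measurement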
# Method in brief: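 Primary human bronchial epithelial cells were dosed with chemical and harvested 24 h later; uPAR was quantified by ELISA. Activity was fitted bidirectionally against DMSO as negative control and baseline.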
# [16] = read-out: Interleukin-6 (IL6), IL6 (gene 3569); assay: BSK_CASM3C_IL6: BioMAP Diversity Plus: CASM3C Assay for Interleukin-6 (IL6) Biomarker Activity for (AID 2283040); details: primary human coronary artery smooth muscle cells; actives raise or lower the signal
# [17] = read-out: Tissue plasminogen activator (tPA), PLAT (gene 5327); assay: BSK_BE3C_tPA: BioMAP Diversity Plus: BE3C Assay for Tissue plasminogen activator (tPA) Biomarker Activity (AID 2283041); details: primary human bronchial epithelial cells; actives raise or lower the signal;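 on outcome: tPA level quantified by ELISA one day after compound addition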
# Method in brief: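 Human primary bronchial epithelial cells were dosed with chemical and tPA biomarker levels measured by ELISA 24 hours later. Activity was fitted bidirectionally against DMSO as negative control and baseline.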
# [18] = read-out: Interleukin-8 (IL8), CXCL8 (gene 3576); assay: BSK_CASM3C_IL8: BioMAP Diversity Plus: CASM3C Assay for Interleukin-8 (IL8) Biomarker Activity (AID 2283042); details: primary human coronary artery smooth muscle cells; actives raise or lower the signal;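 further: IL-8 protein level quantified by ELISA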
# [19] = read-out: Vascular endothelial growth factor receptor 2 (Homo sapiens) (UniProt P35968); assay: BSK_4H_VEGFRII: BioMAP Diversity Plus: 4H Assay for Vascular endothelial growth factor receptor 2 (VEGFR2) Biomarker Activity (AID 2283031); details: primary human endothelial cells (HUVEC); actives raise or lower the signal
# Method in brief: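 ELISA read-out of VEGFRII in primary human umbilical vein endothelium, taken 24 h after chemical treatment. Responses are expressed relative to DMSO, with bidirectional fitting.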
# [20] = read-out: Matrix Metallopeptidase 1 (MMP1), MMP1 (gene 4312); assay: BSK_BE3C_MMP1: BioMAP Diversity Plus: BE3C Assay for Matrix Metallopeptidase 1 (MMP1) Biomarker Activity (AID 2283024); details: primary human bronchial epithelial cells; actives raise or lower the signal
# Method in brief: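 Primary human bronchial epithelial cells were dosed with test chemicals, and MMP1 levels were measured by ELISA 24 h later. Data were fitted bidirectionally against DMSO as the negative control and activity baseline.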
smiles,measurement,setting,value
Nc1nc(Cl)nc2c1ncn2[C@H]1C[C@H](O)[C@@H](CO)O1,outcome,[1],inactive
same,AC50,[2],38.6 µM (active)
same,outcome,[3],inactive
same,outcome,[4],inactive
same,outcome,[5],inactive
same,outcome,[6],inactive
same,AC50,[7],18.5 µM (active)
same,outcome,[8],inactive
same,outcome,[9],inactive
same,outcome,[10],inactive
same,outcome,[11],inactive
same,outcome,[12],inactive
same,outcome,[13],inactive
same,outcome,[14],inactive
same,outcome,[15],inactive
same,outcome,[16],inactive
same,outcome,[17],inactive
same,outcome,[18],inactive
O=C(O)c1cccnc1,outcome,[1],inactive
same,outcome,[2],inactive
same,outcome,[3],inactive
same,outcome,[4],inactive
same,outcome,[5],inactive
same,outcome,[6],inactive
same,outcome,[7],inactive
same,outcome,[19],inactive
same,outcome,[8],inactive
same,outcome,[9],inactive
same,outcome,[10],inactive
same,outcome,[11],inactive
same,outcome,[12],inactive
same,outcome,[13],inactive
same,outcome,[15],inactive
same,outcome,[16],inactive
same,outcome,[17],inactive
same,outcome,[18],inactive
CC(C)NCC(O)c1ccc(O)c(O)c1 (centres undefined),outcome,[1],inactive
same,outcome,[2],inactive
same,outcome,[3],inactive
same,outcome,[4],inactive
same,outcome,[5],inactive
same,outcome,[6],inactive
same,outcome,[7],inactive
same,outcome,[8],inactive
same,outcome,[9],inactive
same,outcome,[10],inactive
same,outcome,[11],inactive
same,outcome,[12],inactive
same,outcome,[13],inactive
same,outcome,[14],inactive
same,outcome,[15],inactive
same,outcome,[16],inactive
same,outcome,[17],inactive
same,outcome,[18],inactive
COC(=O)CCC(=O)OC,outcome,[1],inactive
same,outcome,[2],inactive
same,outcome,[3],inactive
same,outcome,[4],inactive
same,outcome,[5],inactive
same,outcome,[6],inactive
same,outcome,[7],inactive
same,outcome,[8],inactive
same,outcome,[9],inactive
same,outcome,[10],inactive
same,outcome,[11],inactive
same,outcome,[12],inactive
same,outcome,[13],inactive
same,outcome,[15],inactive
same,outcome,[16],inactive
same,outcome,[17],inactive
same,outcome,[18],inactive
O=C1OC(c2ccc(O)cc2)(c2ccc(O)cc2)c2ccccc21,AC50,[1],28.6 µM (active)
same,AC50,[2],37.5 µM (active)
same,AC50,[3],30.2 µM (active)
same,outcome,[5],inactive
same,outcome,[6],inactive
same,AC50,[7],14.3 µM (active)
same,outcome,[19],inactive
same,AC50,[8],0.379 µM (active)
same,AC50,[9],30.8 µM (active)
same,AC50,[11],7.79 µM (active)
same,outcome,[12],inactive
same,outcome,[13],inactive
same,outcome,[15],inactive
same,outcome,[16],inactive
same,outcome,[17],inactive
O=C(N[C@@H](c1ccccc1)[C@@H]1CCCCN1)c1cccc(C(F)(F)F)c1Cl,AC50,[1],20 µM (active)
same,AC50,[2],13.7 µM (active)
same,AC50,[3],20 µM (active)
same,outcome,[4],inactive
same,AC50,[5],34.3 µM (active)
same,outcome,[6],inactive
same,outcome,[7],inactive
same,outcome,[19],inactive
same,AC50,[8],33.2 µM (active)
same,outcome,[9],inactive
same,AC50,[10],33.5 µM (active)
same,AC50,[11],34.7 µM (active)
same,AC50,[12],36.7 µM (active)
same,AC50,[13],32.4 µM (active)
same,AC50,[15],33.3 µM (active)
same,outcome,[16],inactive
same,AC50,[17],24 µM (active)
same,outcome,[18],inactive
COC(=O)CCCC(=O)OC,outcome,[1],inactive
same,outcome,[2],inactive
same,outcome,[3],inactive
same,outcome,[4],inactive
same,outcome,[5],inactive
same,outcome,[6],inactive
same,outcome,[7],inactive
same,outcome,[8],inactive
same,outcome,[9],inactive
same,outcome,[10],inactive
same,outcome,[11],inactive
same,outcome,[12],inactive
same,outcome,[13],inactive
same,outcome,[15],inactive
same,outcome,[16],inactive
same,outcome,[17],inactive
same,outcome,[18],inactive
CN(C)CCCN1c2ccccc2Sc2ccc(Cl)cc21,AC50,[20],32.9 µM (active)
same,AC50,[3],35.9 µM (active)
same,AC50,[4],26 µM (active)
same,AC50,[5],39 µM (active)
same,outcome,[6],inactive
same,AC50,[7],12.2 µM (active)
same,AC50,[9],17.8 µM (active)
same,AC50,[10],30.5 µM (active)
same,AC50,[11],38.4 µM (active)
same,AC50,[12],32.1 µM (active)
same,AC50,[13],31.9 µM (active)
same,AC50,[14],36.4 µM (active)
same,AC50,[15],29.4 µM (active)
same,outcome,[16],inactive
same,AC50,[17],32.1 µM (active)
same,outcome,[18],inactive
CCC(C)N(C)C(=O)c1cc2ccccc2c(-c2ccccc2Cl)n1 (centres undefined),outcome,[1],inactive
same,outcome,[2],inactive
same,outcome,[3],inactive
same,outcome,[4],inactive
same,outcome,[5],inactive
same,outcome,[6],inactive
same,outcome,[7],inactive
same,outcome,[8],inactive
same,outcome,[9],inactive
same,outcome,[10],inactive
same,outcome,[11],inactive
same,outcome,[12],inactive
same,outcome,[13],inactive
same,outcome,[15],inactive
same,outcome,[16],inactive
same,outcome,[17],inactive
same,outcome,[18],inactive
